# Sampled rows, rich in hits. Any-hit rate of the full collection: about 6.5%.
# VACV mCherry inh: qHTS for Stage-Specific Inhibitors of Vaccinia Orthopoxvirus: mCherry Reporter Primary qHTS; Vaccinia virus mCherry reporter infection, fluorescence; Potency, µM (doses to about 36.5 µM), for the others: at the highest dose activity change, negative = inhibition, actives largely listed as inhibitors; 310,000 tested, 0.63% active; calls by dose curve; tested in A549 cells; further: potency means the concentration at half of the fitted maximal effect; nearly all actives have a fitted effect of over 35% in size
# MARV entry inh: qHTS for inhibitors of binding or entry into cells for Marburg Virus | Marburg virus pseudotyped entry inhibition, cell reporter | Potency, µM (top dose mostly 37.8 µM), for inactives: top-dose activity change, negative = inhibition, most hits filed as inhibitors | 300,000 tested, 1.8% active | AID 540276, 2011; calls by dose curve; tested in HEK293 cells; further: potency means the concentration at half of the fitted maximal effect
# FMDV inh: High Throughput Screening for Foot and Mouth Disease Virus Antivirals | FMDV antiviral cell-based qHTS | Potency, µM (top dose mostly 57.9 µM), for the others: at the top dose activity change, negative = inhibition, most hits filed as inhibitors | 410,000 tested, 1.2% active | AID 1159524, 2015; calls by dose curve; tested in HEK293T cells; further: read-out not given here; potency means the concentration at half of the fitted maximal effect; nearly all actives have a fitted effect of over 45% in size
# Vaccinia Venus: qHTS for Stage-Specific Inhibitors of Vaccinia Orthopoxvirus: Venus Reporter Primary qHTS | Potency, µM (titrated, usually from 36.5 µM), inactives show at the highest dose activity change, negative = inhibition, usual class: inhibitors | Vaccinia virus Venus reporter expression, fluorescence | AID 720580, 2013 | 330,000 tested, 0.46% active; calls by dose curve; tested in A549 cells; further: potency means the concentration at half of the fitted maximal effect; nearly all actives have a fitted effect of over 30% in size
# HCMV antiviral: qHTS Assay for inhibitors of the human cytomegalovirus (HCMV). HFF cells, HCMV-luciferase reporter, 72 h; hits give low values. activity change, negative = inhibition, % at 57.5 µM. 410,000 tested, 4.5% active; in the data active means activity change below about -60%; inconclusive means no clear call, values can overlap the other calls; inactive means above about -39%
#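 Human foreskin fibroblasts infected with luciferase-reporter HCMV at MOI 1 PFU/cell, compounds at two doses. Luciferase measured 72 h post infection; normalized to buffer-only basal and Salinomycin (10uM) controls.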
# LASV entry inh: qHTS for Inhibitors of binding or entry into cells for Lassa Virus. Potency, µM (series often up to 37.9 µM), inactives show at the highest dose activity change, negative = inhibition, usual class: inhibitors. 300,000 tested, 1.2% active. Lassa virus pseudotype entry inhibition, cell reporter; calls by dose curve; tested in HEK293 cells; further: potency means the concentration at half of the fitted maximal effect; nearly all actives have a fitted effect of over 50% in size
# The depositor's hits bear a star; i = inactive; ? = inconclusive; . = not tested or not shown; + = active, no number; ! = repeats disagree; [ ] = dose if it differs, or a comment. On the % scale 0 is the no-effect control and ±100 the full control effect.
SMILES,VACV mCherry inh,MARV entry inh,FMDV inh,Vaccinia Venus,HCMV antiviral,LASV entry inh
CCS(=O)(=O)c1ncc(Cl)c(C(=O)N(Cc2ccccc2)Cc2ccco2)n1,-14%[7.34 µM],?,14µM*,-10%[7.34 µM],-99*,?
Cc1onc(-c2c(F)cccc2Cl)c1C(=O)Nc1nnc(C(F)(F)F)s1,.,.,?,.,-98*,.
CC(=O)N1CCN(Cc2nc3cc(NC(=O)c4ccccc4C)ccc3n2C)CC1,.,-7%,-11%,-14%,27,7%
Cc1cc(=O)c(C(=O)NCCCc2ccncc2)c2n1-c1ccccc1SC(c1cccs1)C2 (stereo not drawn),-6%,.,-9%,-4%,.,.
N#Cc1ccc(N/N=C/c2cn(-c3ccccc3)nc2-c2ccccc2)c([N+](=O)[O-])c1,-8%,?,-9%,2%,39,4%
Cc1ccc2nc(N(CCCN(C)C)C(=O)c3sc4ccccc4c3Cl)sc2c1,-27%,-29%,18µM*,-20%,-78*,?
O=S(=O)(NCCOc1ccccc1F)c1ccc(Cl)cc1F,.,.,22%,.,-28,.
COc1ccc(CC(=O)NCCS(=O)(=O)N2CCN(c3ccccc3OC)CC2)cc1,-6%,?,-15%,-26%,-27,?
Cc1ccc(S(=O)(=O)N2CCN(c3nc(-n4ccnc4)nc4ccccc34)CC2)cc1,i,.,.,-17%,.,.
COc1cccc(CNC(=O)Cc2ccc(NC(=O)N3CCSc4ncccc43)cc2)c1OC,-8%,.,-14%,-14%,0,-11%[46.1 µM]
CCOc1ccc(S(=O)(=O)c2c(C(=O)c3ccc(C)cc3)cnc3cc4c(cc23)OCCO4)cc1,-13%,?,10%,-14%,-62*,-11%
Cc1nc([N+](=O)[O-])c(Sc2nc3ccccc3n2C)n1Cc1ccccc1,-17%,?,25µM*,-13%,50,?
Oc1c(Cl)cc(Cl)cc1C=Nc1cc(C(F)(F)F)ccc1N1CCc2ccccc2C1,i,.,-30%,-19%,-100*,.
CCOC(=O)[C@]12Cc3cc(C)ccc3[C@H]1N(C1CCCCC1)C(=O)c1ccccc12,?,.,7.9µM*,?,-103*,.
N#C/C(=C\c1ccc([N+](=O)[O-])o1)C(=O)Nc1ccc(F)cc1,46%,?,?,57%,-78*,-10%
OC(c1ccc2c(c1)CN(Cc1cccn1-c1cccnc1)CCO2)C1CCCCC1 (stereo not drawn),-27%,.,2%,-14%,.,.
Cc1ccccc1NC(=S)NCc1cccs1,.,?,18%,-8%,22,13%
CN1C(=O)C(C2(O)C(=O)N(Cc3ccccc3)c3ccccc32)c2ccccc21 (stereo not drawn),.,.,.,.,-11,.
C[C@@H](NC(=O)c1[nH]cnc1C(=O)Nc1ccc(Cl)cc1)c1ccccc1,?,.,-4%,?,-70*,.
COc1ccc(-n2nc3ccc(NC(=O)c4ccc(C#N)cc4F)cc3n2)cc1Cl,3%,?,-24%,5%,?,-5%[46.1 µM]
COc1cccc(/C=N/Nc2cc(-n3nc(C)cc3-c3ccccc3)ncn2)c1O,13µM*,?,?,?,-96*,?
CC(=O)N1c2ccc(S(=O)(=O)N3CCCCC3)cc2CC1C(=O)Nc1ccc(F)cc1C (stereo not drawn),-9%,?,-3%,-8%,-79*,10%[46.1 µM]
CCOC(=O)C1=C(CNCc2ccc(C)cc2)NC(=O)NC1c1ccc(OC)cc1 (stereo not drawn),.,5µM*,-22%,?,15,?
COc1ccc(COc2cc(-c3cccc(OC)c3)nc3ccc(NC(=O)c4ccc(OC)cc4)cc23)cc1,i,?,?,-11%,-81*,?
CCOC(=O)[C@H]1[C@H]2COc3ccc(Br)cc3[C@@H]2N2C(=O)CN(Cc3ccco3)C(=O)[C@@]12C,i,.,-17%,-6%,30,.
SMILES,VACV mCherry inh,MARV entry inh,FMDV inh,Vaccinia Venus,HCMV antiviral,LASV entry inh
CCC(=O)Nc1cc(-c2nc3ccccc3s2)c(Cl)cc1Cl,-2%,-2%[46.1 µM],2%,-8%,-101*,-3%[46.1 µM]
Cc1ccc(/C=N/NC(=O)C(C)Oc2cccc3ccccc23)o1 (stereo not drawn),.,.,-21%,.,-66*,.
COC(=O)[C@@H]1O[C@@H](c2c(OC)c(OC)c(C)c(OC)c2OC)[C@H](C)[C@@H](O)[C@@H]1C,.,6%[14.2 µM],.,.,.,.
COc1ccc(C(=O)c2c(C(F)(F)F)oc3c2C(=O)c2ccccc2C3=O)cc1,.,3.2µM*,?,4µM*,.,?
CCCCCC1CC1C(=O)N/N=C/c1ccc(N(C)C)cc1 (stereo not drawn),.,14%,5%,.,27,0.46µM*
O=C(c1cccc(-c2ccco2)c1)N1CCCC(N2CCN(c3ccc(F)cc3)CC2)C1 (stereo not drawn),-6%,-31%,35µM*,-17%,.,?
Cc1cc2nccc(-c3ccc(OCCCF)cc3)n2n1,.,.,-16%,.,-61*,.
CCCCNc1c(-c2ccc(OC)c(SC(C)CC)c2)nc2ccc(C)cn12 (stereo not drawn),?,.,32µM*,-16%,-63*!,.
COc1ccc(C2C(C#N)=C(N)N(c3ccccc3C#N)C3=C2C(=O)CCC3)cc1CN1CCCC1 (stereo not drawn),-8%,5.8µM*,-20%,-3%,64,1%
COC(=O)CCCn1cc(CN(C)C2CN(Cc3cn(CCCC(=O)OC)nn3)S(=O)(=O)C2)nn1 (stereo not drawn),-5%,.,-15%,0%,-4,.
c1ccc(-c2ccc(-c3nc(-c4ccncc4)no3)cc2)cc1,-12%,?,.,-5%,-72*,?
O=C(NC(Cc1ccc(O)cc1)C(=O)N=Nc1c(O)[nH]c2ccccc12)c1ccccc1 (stereo not drawn),-5%,6%,12%,-5%,-83*,-7%[46.1 µM]
CN(C)CCCN(C(=O)c1ccc(S(=O)(=O)N2CCc3ccccc32)cc1)c1nc2ccc(F)cc2s1,i,?,-16%,-24%,8,?
CN(Cc1ccco1)c1ncnc2ccc(-c3ccc4c(ccn4C)c3)cc12,.,.,-27%,.,-99*,.
O=C(COC(=O)/C=C/c1cccc(Br)c1)NC1CCCC1,-9%,-3%[46.1 µM],-3%,-1%,-100*,8%[46.1 µM]
Cc1cccc(C)c1OCc1cc(C(=O)N2CCC(c3ccncc3)CC2)no1,-16%,?,-4%,-20%,?,14%[46.1 µM]
COc1ccc2cc(CNCc3nonc3C)c(N3CCCC(CO)C3)nc2c1 (stereo not drawn),-12%,.,13%,-4%,.,.
CN(CCc1ccccc1)C(=O)c1ccc(NC(=O)Cc2ccc(NC(=O)C3CCN(C(=O)c4ccccc4)CC3)cc2)cc1,?,.,-8%,-20%,-63*,.

# Bioassay records as filed in PubChem BioAssay.
